Lassa entry inh: Lassa virus entry inhibition. Potency, µM (highest dose often 37.9 µM), usual class: inhibitors. Lassa virus pseudotype entry inhibition, cell reporter. 1.2% of 300,000 active; calls by dose curve; tested in HEK293 cells; further: nearly all actives have a fitted effect of over 50% in size
HCV inh: HCV inhibition. Huh7.5.1 HCVcc-Cre infection, luciferase reporter, 44 h. Potency, µM (highest dose often 41.8 µM), most hits filed as inhibitors. 3.4% of 340,000 active. AID 651820; active means well fitted inhibition curve with a large enough effect; inconclusive means small, poorly fitted or top-dose-only effect, or another doubt; inactive means no such curve, though single readings can be large or run the other way
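A cell-based infection assay in which seeded cells (1,000 per well) receive test compound after 4 h, are inoculated with HCVcc-Cre at approximately 0.5 moi, and are incubated 44 h before luminescence detection.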
SARS PLpro yeast: SARS-CoV PLP inhibition in yeast; S. cerevisiae expressing SARS-CoV PLpro, growth rescue; Potency, µM (doses to about 32.9 µM), most hits filed as activators; 0.19% of 330,000 active; AID 485353; calls by dose curve; further: nearly all actives have a fitted effect of over 55% in size
FMDV inh: antivirals against foot and mouth disease virus; FMDV antiviral cell-based qHTS; Potency, µM (titrated, usually from 57.9 µM), usual class: inhibitors; AID 1159524; 1.2% of 410,000 active; calls by dose curve; tested in HEK293T cells; further: read-out not given here; nearly all actives have a fitted effect of over 45% in size
HCMV inh: human cytomegalovirus inhibition. AID 1259415. activity change, negative = inhibition, % at 57.5 µM. HFF cells, HCMV-luciferase reporter, 72 h; hits give low values. 4.5% of 410,000 active; in the data active means activity change below about -60%; inconclusive means no clear call, values can overlap the other calls; inactive means above about -39%
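Human foreskin fibroblasts infected with luciferase-reporter HCMV at MOI 1 PFU/cell, compounds at two doses. Luciferase measured 72 h post infection; normalized to buffer-only basal and Salinomycin (10uM) controls.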
Marburg entry inh: Marburg virus entry inhibition; Marburg virus pseudotyped entry inhibition, cell reporter; Potency, µM (doses to about 37.8 µM), most hits filed as inhibitors; 1.8% of 300,000 active; calls by dose curve; tested in HEK293 cells
Large screens that a line does not name were inactive; ! = a repeat was not active. Sampled rows, rich in hits. Any-hit rate of the full collection: about 8%.

O=C1C(=O)N(CCS(=O)(=O)c2ccccc2)c2ccc(Cl)cc21	none (no result: Lassa entry inh, Marburg entry inh)
CCCCc1c(-c2cccc(Cl)c2)ncn1CCc1ccccc1OC	FMDV inh 22µM, HCMV inh -80 (no result: Lassa entry inh, HCV inh, SARS PLpro yeast, Marburg entry inh)
COc1ccc(CC(=O)Nc2cc3oc4ccccc4c3cc2OC)cc1	HCV inh 4.5µM
Cc1ccc(C(=O)N2CCc3cc(CNS(=O)(=O)c4ccc(Cl)s4)ccc32)cc1	none (no result: HCV inh, SARS PLpro yeast, Marburg entry inh)
CCOC(=O)c1c(-c2ccc(OC)cc2)oc2ccc(OCC(N)=O)cc12	HCV inh 2.2µM
O=C(Nc1ccc(F)cc1Cl)C1Cc2ccccc2N1C(=O)c1ccccc1 (stereo unspecified)	none (no result: HCV inh, SARS PLpro yeast, Marburg entry inh)
Cc1cc(-c2nc3cc(F)ccc3s2)ccc1N	Lassa entry inh 2.2µM, HCV inh inconclusive, Marburg entry inh 7.1µM (no result: SARS PLpro yeast)
CC(=NNc1nc2ccccc2o1)c1cc2ccccc2cn1	Lassa entry inh 0.79µM, HCV inh inconclusive, HCMV inh -99, Marburg entry inh 0.35µM (no result: SARS PLpro yeast)
CCOc1ccc(C2N3CC4(C(C)C)CN2CC(C(C)C)(C3)C4=O)cc1OC (stereo unspecified)	none (no result: HCV inh, SARS PLpro yeast)
CCN(CC)CCCNC(=O)c1c(O)c2ccccc2n(Cc2ccccc2)c1=O	Lassa entry inh inconclusive, Marburg entry inh 14µM
C[C@@H](c1ccccc1)N1C[C@H]2CCCN2c2cc(Br)ccc2S1(=O)=O	Lassa entry inh inconclusive, HCV inh 11µM (no result: Marburg entry inh)
CCc1nc(C)c(C(=O)N2CCCC(C(=O)Nc3cccc(-c4cccc(C)c4)c3)C2)o1 (stereo unspecified)	Lassa entry inh inconclusive, HCV inh 11µM, Marburg entry inh inconclusive
Cc1ncsc1CCOC(=O)c1ccc([N+](=O)[O-])cc1	none
O=C(/C=C/c1cccnc1)c1ccc(F)c(F)c1	Marburg entry inh 7.08µM
COc1cc(-c2n[nH]c3ccnc(-c4cccc(OC(F)(F)F)c4)c23)cc(OC)c1OC	none (no result: Lassa entry inh, HCV inh, SARS PLpro yeast, FMDV inh, Marburg entry inh)
CN1CCN(C2=Nc3ccccc3Sc3ccc(Cl)cc32)CC1	none (no result: Lassa entry inh, HCV inh, SARS PLpro yeast, HCMV inh, Marburg entry inh)
Nc1ccc2oc(-c3ccc4nc[nH]c4c3)nc2c1	Lassa entry inh 16µM, HCV inh inconclusive, Marburg entry inh inconclusive
COc1ccc(C2c3cc4c(cc3OC(NNC(N)=O)C2C)OCO4)cc1 (stereo unspecified)	HCV inh inconclusive, Marburg entry inh inconclusive (no result: SARS PLpro yeast)
COc1ccc(OC)c(S(=O)(=O)N/N=C(/C)c2c[nH]c3ccccc23)c1	SARS PLpro yeast inconclusive
CC(=O)Nc1ccc(NC(=O)C/C(C)=N/NC(N)=S)cc1	SARS PLpro yeast 11µM (no result: Lassa entry inh, Marburg entry inh)
CCN(CC)CCn1c(SCC(=O)Nc2cccc(OC)c2)nc2c(sc3ccccc32)c1=O	Lassa entry inh inconclusive, HCV inh 1.78µM, Marburg entry inh inconclusive
CC(=O)Nc1ccc(NC(=O)C2=COC3=NC(=O)N(Cc4ccccc4C)CCN23)cc1	none (no result: Lassa entry inh, HCV inh, SARS PLpro yeast, FMDV inh, Marburg entry inh)
CC1CCN(S(=O)(=O)c2ccc3c(c2)oc(=O)n3CC(=O)N2c3ccccc3CC2C)CC1 (stereo unspecified)	HCV inh 13µM (no result: Lassa entry inh)
Cc1cnc(C(=O)OCC(=O)N2CCN(S(=O)(=O)c3ccc(Cl)cc3)CC2)cn1	none
CCOc1cc(CNCc2ccccc2)ccc1OCc1ccc(Cl)cc1	Lassa entry inh inconclusive, HCV inh 22.4µM, FMDV inh inconclusive, HCMV inh -84.5, Marburg entry inh inconclusive
CCOc1cc(/C=C2/C(=O)ON=C2C)ccc1OCc1ccc(F)cc1	HCV inh inconclusive, HCMV inh -97.0, Marburg entry inh inconclusive
Cc1cc(C)nc(NS(=O)(=O)c2ccc(NC(=O)c3ccc(S(=O)(=O)N4CC(C)OC(C)C4)cc3)cc2)n1 (stereo unspecified)	none
COc1ccc(NC2CCCN(C(=O)Cn3ccc(C)n3)C2)cc1OC (stereo unspecified)	none
Cc1ccc(S(=O)(=O)N2CCOCC2)cc1C(=O)NC(=S)N1CC(C)CC(C)C1 (stereo unspecified)	none (no result: Lassa entry inh, Marburg entry inh)
Nc1cc(=O)[nH]c(SCC(=O)Nc2ccccc2Sc2ccc(Cl)cc2)n1	Lassa entry inh inconclusive, HCV inh inconclusive, FMDV inh inconclusive
CCC(O)CNC(=O)c1cnn(-c2ncc3c(n2)-c2ccccc2CCC3)c1C1CC1 (stereo unspecified)	none (no result: Lassa entry inh, HCV inh, SARS PLpro yeast, HCMV inh, Marburg entry inh)
Cc1cccc(N2CCN(S(=O)(=O)c3ccc4c(c3)CC(C)N4C(=O)C3CC3)CC2)c1C (stereo unspecified)	HCV inh inconclusive, FMDV inh inconclusive, HCMV inh -61 (no result: Lassa entry inh, Marburg entry inh)
Cc1ccc2[nH]c(CSc3nnc(C)s3)cc(=O)c2c1	none (no result: HCV inh, SARS PLpro yeast, Marburg entry inh)
COc1cc2c(cc1NC(=O)/C=C/c1cc(OC)c(OC)c(OC)c1)oc1ccccc12	Lassa entry inh inconclusive, HCV inh 8.9µM, FMDV inh inconclusive, Marburg entry inh 8.9µM
COc1ccc(COC(=O)N/N=C(\C)CC(=O)Nc2c(C)cc(C)cc2C)cc1	Lassa entry inh 7.3µM
CCOC(=O)C1(CCOc2ccccc2)CCN(Cc2ccc(-n3cccn3)cc2)CC1	HCV inh 2.5µM, FMDV inh inconclusive, HCMV inh -61 (no result: Lassa entry inh, Marburg entry inh)
N=c1n(Cc2ccccc2)c2ccccc2n1CC(O)COc1ccccc1 (stereo unspecified)	Lassa entry inh inconclusive, HCV inh 14µM, SARS PLpro yeast 22µM, FMDV inh inconclusive, HCMV inh inconclusive, Marburg entry inh 3.7µM
CCCOc1ccc(C2c3c(-c4ccccc4O)n[nH]c3C(=O)N2Cc2ccncc2)cc1OCC (stereo unspecified)	Lassa entry inh inconclusive (no result: HCV inh, SARS PLpro yeast)
Cc1ccnc(NC(c2ccsc2)c2ccc3ccc(C)nc3c2O)c1 (stereo unspecified)	Marburg entry inh inconclusive
CCCN1C(=O)C(=O)c2cc(Cl)ccc21	HCV inh inconclusive, HCMV inh -86 (no result: Lassa entry inh, Marburg entry inh)
CSC[C@@H]1NC(=S)N(c2ccc(C)cc2)C1=O	FMDV inh 11µM
Cc1ccc(N=Cc2c(O)[nH]c3ccccc23)c([N+](=O)[O-])c1	Lassa entry inh inconclusive, Marburg entry inh inconclusive
O=C(O)c1cccc2c1NC(C(=O)O)C1CC(Sc3ccccc3[N+](=O)[O-])C(Cl)C21 (stereo unspecified)	none
CCOC(=O)C1(Cc2cccc(OC)c2)CCN(Cc2cccc(OC)c2OC)CC1	HCV inh 10µM, FMDV inh inconclusive, HCMV inh inconclusive, Marburg entry inh inconclusive
CN(C)c1nc(N)nc(CSc2nc3cc(Cl)ccc3o2)n1	Lassa entry inh inconclusive, Marburg entry inh inconclusive
CC(=O)NC(c1cc(F)c2cccnc2c1O)C1CC1 (stereo unspecified)	FMDV inh inconclusive (no result: Lassa entry inh, HCV inh, Marburg entry inh)
O=C(CCn1cnnn1)Nc1ccc(F)cc1	HCMV inh -103!, Marburg entry inh inconclusive
O=C(c1ccco1)N1CCc2[nH]nc(-c3ccc(Cl)cc3)c2C1	Lassa entry inh inconclusive, HCV inh 11µM, FMDV inh inconclusive
Cn1nnc2c[n+](CC(=O)c3ccc(Cl)cc3)cc(Br)c21	Lassa entry inh inconclusive, HCV inh inconclusive, FMDV inh inconclusive, HCMV inh -96, Marburg entry inh inconclusive
CCOc1ccccc1N(CC)C(=O)c1cc2c(=O)n(CC)c3ccccc3c2s1	FMDV inh inconclusive, HCMV inh -70, Marburg entry inh inconclusive (no result: HCV inh, SARS PLpro yeast)
Nc1ccc2oc(-c3cccc(Br)c3)nc2c1	Lassa entry inh inconclusive, HCV inh inconclusive (no result: HCMV inh)

Screens from PubChem BioAssay.
